Assay outcomes: PubChem, National Center for Advancing Translational Sciences (NCATS)
Marburg entry inh: blocks Marburg virus binding to or entry into cells; Marburg virus pseudotyped entry inhibition, cell reporter; Potency, µM (doses to about 37.8 µM), for the others: at the highest dose activity change, negative = inhibition, actives largely listed as inhibitors; actives 1.8% (n = 300,000); calls by dose curve; tested in HEK293 cells
VACV mCherry inh: inhibitors of vaccinia virus infection (mCherry reporter signal) | Vaccinia virus mCherry reporter infection, fluorescence | Potency, µM (series often up to 36.5 µM), for the others: top-dose activity change, negative = inhibition, usual class: inhibitors | actives 0.63% (n = 310,000) | AID 720579; calls by dose curve; tested in A549 cells; further: nearly all actives have a fitted effect of over 35% in size
FMDV inh: foot and mouth disease virus antiviral activity. FMDV antiviral cell-based qHTS. Potency, µM (doses to about 57.9 µM), for inactives: at the highest dose activity change, negative = inhibition, most hits filed as inhibitors. actives 1.2% (n = 410,000). AID 1159524; calls by dose curve; tested in HEK293T cells; further: read-out not given here; nearly all actives have a fitted effect of over 45% in size
Vaccinia Venus: vaccinia inhibition (Venus reporter); Vaccinia virus Venus reporter expression, fluorescence; Potency, µM (top dose mostly 36.5 µM), inactives show at the highest dose activity change, negative = inhibition, most hits filed as inhibitors; actives 0.46% (n = 330,000); AID 720580; calls by dose curve; tested in A549 cells; further: nearly all actives have a fitted effect of over 30% in size
Lassa entry inh: blocks Lassa virus binding to or entry into cells; Lassa virus pseudotype entry inhibition, cell reporter; Potency, µM (series often up to 37.9 µM), inactives show at the highest dose activity change, negative = inhibition, most hits filed as inhibitors; actives 1.2% (n = 300,000); calls by dose curve; tested in HEK293 cells; further: nearly all actives have a fitted effect of over 50% in size
Active calls of the source: *; i = inactive; ? = inconclusive; . = no result given; ! = a repeat was not active; [ ] = another dose, or the depositor's remark. Compounds with a hit are over-represented: about 3.2% of the library has one in this group of screens. On the % scale 0 is the no-effect control and ±100 the full control effect; potency means the concentration at half of the fitted maximal effect.

SMILES | Marburg entry inh | VACV mCherry inh | FMDV inh | Vaccinia Venus | Lassa entry inh
CC[C@@]1(C(=O)OC)N[C@H](CN(C)C(=O)NC(C)C)[C@@H]2C(=O)N(C)C(=O)[C@@H]21 | . | 1% | -14% | -15% | .
C#CCOCCOCCOCCNc1nc(N2CCN(C(=O)CCCCCCCCCCNC(=O)[C@H](CCCCN)n3cc(C[C@@H](C)CC)nn3)CC2)nc(N2CCN(C(=O)CCCCCCCCCCNC(=O)[C@H](CCCCN)n3cc(C[C@@H](C)CC)nn3)CC2)n1 | . | ? | 40µM* | 11µM* | .
Nc1ccn([C@@H]2O[C@H](CO)[C@@H](O)C2O)c(=O)n1 (some centres not stated) | ? | 0.45µM* | -24% | -27% | ?
CC1CCCC(=O)CCC/C=C/c2cc(O)cc(O)c2C(=O)O1 (configuration not stated) | . | -16% | -21% | -17% | .
CCc1cc2c(nc1CC)CCN(CCC(C)=NO[C@@H](C)c1cn([C@H](CO)Cc3ccccc3)nn1)C2 | -27%[14.2 µM] | . | . | . | .
CCN1CCN(c2ncnc3scc(-c4ccc(OC)cc4)c23)CC1 | -18%[46.1 µM] | -17% | -8% | -6% | 30%[46.1 µM]
COc1cccc(-c2cc(=O)c3ccccc3o2)c1N | ? | -7%[60.7 µM] | 22%[97.4 µM] | -13%[60.7 µM] | ?
CCC1(C2CCN(Cc3c(C)[nH]c4ccccc34)CC2)NC(=O)N(Cc2ccc3c(c2)OCO3)C1=O (configuration not stated) | . | -4% | -4% | -4% | .
Oc1c(CN2CCN(c3ccccn3)CC2)cc(Cl)c2cccnc12 | 7.1µM* | . | ? | 11µM* | 13µM*
CCCOc1ccc(/C=N/Nc2ccccc2[N+](=O)[O-])c(O)c1 | 4.5µM* | -14% | 11µM* | -2% | 2.8µM*
COc1ccc(C2CC3(CC(C)(C)NC(SC)=N3)Oc3cc(O)cc(C)c32)cc1 (configuration not stated) | 10µM* | ? | -25% | -24% | 18µM*
CCC(C)(C)C1CCc2[nH]nc(C(=O)NCCCNC(=O)OC(C)(C)C)c2C1 (configuration not stated) | . | -13% | ? | ? | .
COc1cc2c(cc1OC)C(c1cc3cc(OC)c(OC)cc3[nH]c1=O)N(C(=O)C1CC1)CC2 (configuration not stated) | 13µM* | . | -4% | . | 26µM*
CN(C(=O)Nc1cnc2ccccc2c1)c1ccccc1 | 6%[46.1 µM] | i | 19% | -7% | 0%
CC(C)NC[C@H](O)COc1cccc2ccccc12 | 15µM* | -8% | -21% | -16% | 1%
O=S(=O)(CCSc1nc2ccccc2s1)c1nc2ccccc2s1 | ? | . | 8.9µM* | . | ?
COc1cc(N(C)C)c(OC)cc1C=O | . | -14% | . | -3% | .
NC(=O)N1c2ccccc2C=Cc2ccccc21 | -4% | 0% | -14% | -10% | ?
COc1ccc(N2CCc3c(C)nc4c(OC)cc(OC)cc4c32)c(OC)c1 | 12µM* | . | 0% | . | ?
Cc1nc([N+](=O)[O-])c(Br)n1CC(=O)c1ccc(Cl)cc1 | ? | . | -32% | ? | ?
Cc1ccc(-c2cc(C(=O)NCc3cnn(C)c3C)c3cc(Br)ccc3n2)cc1 | 18%[46.1 µM] | -24% | 2% | -15% | 13%[46.1 µM]
CCn1c(SCC(=O)Nc2nc(-c3ccccc3)cs2)nnc1-c1ccccc1O | ? | . | 35µM* | ? | ?
Cc1cc(C)n2c(Nc3cccc(C(F)(F)F)c3)c(-c3ccsc3)nc2n1 | ? | -28% | -21% | ? | ?
O=C(/C=C/c1ccccc1)NC(=S)Nc1cccnc1 | 12µM* | -19% | . | -24% | -3%
CC(=O)NC(CC(C)C)C(=O)NC(Cc1ccccc1)C(=O)CCl (configuration not stated) | ? | -7% | 28µM* | -18% | -13%
SMILES | Marburg entry inh | VACV mCherry inh | FMDV inh | Vaccinia Venus | Lassa entry inh
COc1ccc(NC(=O)c2ccc(-c3ccc(-c4noc(C)n4)cc3C)cc2)cc1OCCN(C)C | . | -15% | -4% | -26% | .
O=C1NC2c3c(Cl)sc(Cl)c3C(=O)C2O1 (configuration not stated) | ? | -15% | ? | -6% | 3%
C[C@]12N[C@H](Cc3ccccc31)c1ccccc12 | 14µM*! | -17% | ? | -9% | 7%
CCOC(=O)c1sc(N(Cc2ccccc2)C(=O)COC(=O)c2ccc(O)cc2)nc1C | ? | i | 0% | ? | 2.1µM*
O=C(C[C@H]1C[C@H](C(=O)N2CCCCC2)[C@@]2(CCc3ccccc3)c3[nH]c4cc(-c5ccco5)ccc4c3CCN2C1=O)NCCN1CCOCC1 | . | ? | 0% | 10µM* | .
COCc1c(C(=O)N2CCN(C3CCCC3)CC2)cnn1-c1nccc(-c2cc(C)sc2C)n1 | . | -12% | -1% | -10% | .
CCC(C)(C)n1nnnc1C(c1cc2cc(C)cc(C)c2[nH]c1=O)N1CCN(Cc2ccc3c(c2)OCO3)CC1 (configuration not stated) | 12% | -10% | 5.6µM* | -12% | 1%
CCN(CC)CC(C)(C)C(=O)/C=C/c1ccc(/C=C/C(=O)C(C)(C)CN(CC)CC)cc1 | 1.4µM* | ? | 3.5µM* | 11µM* | 3.5µM*
Cc1cc2nc(-c3ccc(SCC(=O)Nc4ccc(S(=O)(=O)NC5CC5)cc4)nc3)[nH]c2cc1C | 4.5µM* | -27% | -3% | -21% | ?
COC(=O)C1=C(C)NC(C)=C(C(=O)OCCN(C)Cc2ccccc2)[C@@H]1c1cccc([N+](=O)[O-])c1 | 8.2µM* | . | . | . | .
O=S(=O)(c1ccc(Br)s1)N1CCN(c2ccc(F)cc2)CC1 | ? | -13% | -15% | -12% | 17%[46.1 µM]
COc1ccc(CNC(=O)Cc2nn(C)c(=O)c3ccccc23)cc1 | ? | . | 16µM* | ? | -24%
O=C(Nc1cccc(-c2cn3ccccc3n2)c1)c1cccc(Cl)c1 | ? | ? | ? | 14µM* | ?
O=C(NC1CCCC1)c1cnn2c1NC(=C1CC1)C=C2C(F)F | . | -22% | . | -30% | .
CCOC(=O)C[n+]1cccc(Br)c1 | . | -1% | . | -7% | .
CCOc1ccc(C(=O)/C=C/c2ccc(OC)c(OC)c2)cc1 | ? | -22% | ? | -20% | ?
Cc1ccc2nc(/C(C#N)=C/c3ccc(O)c(O)c3)[nH]c2c1 | ? | 5.6µM* | 1% | 35% | ?
CC[C@@H]1C=C(C)C[C@H](C)C[C@H](OC)[C@H]2O[C@@](O)(C(=O)C(=O)N3CCCC[C@H]3C(=O)O[C@H](/C(C)=C/[C@@H]3CC[C@@H](O)[C@H](OC)C3)[C@H](C)[C@@H](O)CC1=O)[C@H](C)C[C@@H]2OC | 6.5µM* | . | . | . | ?
CN(C)CC/C=C1/c2cc(F)ccc2CSc2ccc(F)cc21 | ? | -3% | -23% | -15% | ?
Nc1nn2c(-c3ccccc3)cc(=O)[nH]c2c1N=Nc1ccc(Br)cc1 | . | 16µM* | -3% | ? | .
